Measurements taken from PubChem BioAssay AID1159580 (chemical genetic matrix, 2015).
Where “and” joins values, the source holds several entries; their conditions need not be identical. Equal values may be shown once. Hit rate of the full screen: of about 5,500 compounds, about 2,000 (36%) were called active. Inconclusive results (about 18%) are left out. No stated cut-off is given here; in the data, active means normalized growth mostly below about 0.91 (no sharp cut-off); inconclusive means no clear call, values can overlap the other calls; inactive means mostly above about 0.92. Some of the results follow.

Assay: chemical genetic growth profiling, strain panel (AID 1159580);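 further: tested at 20 µM; growth read once vehicle control cultures reached saturation at 30 °C; 1 = growth at the plate median or of vehicle wells; lower values mean less growth of the strain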
Settings: S. cerevisiae deletion strains, growth OD

Measured: normalized growth

C[C@@H]1CC(Cl)CC[C@H]1C(=O)OC(C)(C)C (some centres not stated)
inactive: locus YAL013W, strain DEP1, hits give low values 0.987 | locus YAL021C, strain ccr4, hits give low values 1.02 | locus YAL026C, strain drs2, hits give low values 0.973 | locus YAL030W, strain snc1, hits give low values 0.982 | locus YBL061C, strain skt5, hits give low values 0.983 | locus YBR009C, strain hhf1, hits give low values 0.948 | locus YBR021W, strain FUR4, hits give low values 0.976 | locus YBR023C, strain chs3, hits give low values 0.98 | locus YBR171W, strain sec66, hits give low values 0.979 | locus YBR229C, strain ROT2, hits give low values 0.992 | locus YBR231C, strain swc5, hits give low values 0.986 | locus YBR279W, strain paf1, hits give low values 0.993 | locus YCL011C, strain gbp2, hits give low values 0.979 | locus YCL016C, strain dcc1, hits give low values 0.98 | locus YCL029C, strain bik1, hits give low values 0.98 | locus YCL061C, strain MRC1, hits give low values 0.983 | locus YCL069W, strain vba3, hits give low values 0.985 | locus YCR088W, strain abp1, hits give low values 0.987 | locus YDL005C, strain med2, hits give low values 0.991 | locus YDL035C, strain GPR1, hits give low values 0.995 | locus YDL040C, strain nat1, hits give low values 0.982 | locus YDL074C, strain BRE1, hits give low values 0.948 | locus YDL101C, strain DUN1, hits give low values 0.985 | locus YDL134C, strain PPH21, hits give low values 0.997 | locus YDL185W, strain tfp1, hits give low values 0.952 | locus YDL192W, strain arf1, hits give low values 0.983 | locus YDR001C, strain nth1, hits give low values 0.976 | locus YDR069C, strain doa4, hits give low values 0.97 | locus YDR101C, strain arx1, hits give low values 0.969 | locus YDR137W, strain rgp1, hits give low values 0.93 | locus YDR150W, strain NUM1, hits give low values 0.984 | locus YDR159W, strain sac3, hits give low values 0.915 | locus YDR162C, strain NBP2, hits give low values 0.992 | locus YDR195W, strain ref2 0.961 | locus YDR297W, strain sur2, hits give low values 0.981 | locus YDR318W, strain mcm21, hits give low values 0.988 | locus YDR334W, strain swr1, hits give low values 0.978 | locus YDR335W, strain msn5, hits give low values 0.981 | locus YDR388W, hits give low values 0.994 | locus YDR392W, strain spt3, hits give low values 0.774 | locus YDR502C, strain sam2, hits give low values 0.992 | locus YEL003W, strain gim4, hits give low values 0.976 | locus YEL037C, strain rad23, hits give low values 0.983 | locus YEL061C, strain CIN8 (second series), hits give low values 0.984 | locus YEL061C, strain CIN8, hits give low values 0.989 | locus YER015W, strain faa2, hits give low values 0.986 | locus YER016W, strain bim1, hits give low values 0.975 | locus YER110C, hits give low values 0.986 | locus YER111C, strain swi4, hits give low values 0.964 | locus YER155C, strain BEM2 (second series), hits give low values 0.956 | locus YER155C, strain BEM2, hits give low values 0.997 | locus YER167W, strain BCK2, hits give low values 0.993 | locus YFR010W, strain ubp6, hits give low values 0.98 | locus YGL078C, strain dbp3, hits give low values 0.983 | locus YGL086W, strain mad1, hits give low values 1 | locus YGL167C, strain pmr1, hits give low values 0.973 | locus YGL173C, strain kem1, hits give low values 0.968 | locus YGL227W, strain vid30, hits give low values 0.988 | locus YGL240W, strain doc1, hits give low values 0.978 | locus YGL248W, strain PDE1, hits give low values 0.995 | locus YGL253W, strain hxk2, hits give low values 0.969 | locus YGR078C, strain PAC10, hits give low values 0.971 | locus YGR135W, strain pre9, hits give low values 0.988 | locus YGR229C, strain SMI1, hits give low values 0.909 | locus YGR252W, strain gcn5, hits give low values 1.19 | locus YHR013C, strain ard1, hits give low values 0.95 | locus YHR027C, strain rpn1, hits give low values 0.981 | locus YHR030C, strain SLT2, hits give low values 0.982 and 1.01 | locus YHR079C, strain IRE1 (second series), hits give low values 0.985 | locus YHR079C, strain IRE1, hits give low values 1.01 | locus YHR094C, strain hxt1, hits give low values 0.972 | locus YHR129C, strain ARP1, hits give low values 0.985 | locus YHR142W, strain chs7, hits give low values 1.01 | locus YHR200W, strain rpn10, hits give low values 0.997 | locus YIL066C, strain RNR3, hits give low values 0.995 | locus YIL073C, strain SPO22, hits give low values 0.96 | locus YIL125W, strain kgd1, hits give low values 0.987 | locus YIR030C, strain dcg1, hits give low values 0.993 | locus YJL092W, strain hpr5, hits give low values 0.984 | locus YJL095W, strain BCK1 (second series), hits give low values 0.984 | locus YJL095W, strain BCK1, hits give low values 1 and 1.01 | locus YJL115W, strain asf1, hits give low values 0.993 | locus YJL129C, strain trk1, hits give low values 0.975 | locus YJL134W, strain LCB3, hits give low values 0.99 | locus YJL154C, strain vps35, hits give low values 0.98 | locus YJL164C, strain tpk1, hits give low values 1 | locus YJL166W, strain qcr8, hits give low values 0.986 | locus YJL168C, strain set2, hits give low values 0.979 | locus YJL187C, strain SWE1 (second series), hits give low values 0.975 | locus YJL187C, strain SWE1, hits give low values 0.986 | locus YJR043C, strain POL32, hits give low values 0.977 | locus YJR066W, strain TOR1, hits give low values 0.939
